Results from PMC4336329 (PLoS ONE, 2015).
Out of some 310,000 compounds screened, about 14,000 (4.5%) showed an effect of 50% or more. The effect is printed as a negative number. The full list was thinned out, with strong results kept by preference.

Each molecule was assayed against human ether-à-go-go-related gene (hERG) potassium channel (human, UniProt Q12809) (assay: primary screen, population patch clamp on CHO cells stably expressing hERG; higher = less effect of the substance).
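Further: peak tail current of the secondary pulse compared with the same well before compound.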

Sequence of human ether-à-go-go-related gene (hERG) potassium channel (Q12809 whole entry, looked up): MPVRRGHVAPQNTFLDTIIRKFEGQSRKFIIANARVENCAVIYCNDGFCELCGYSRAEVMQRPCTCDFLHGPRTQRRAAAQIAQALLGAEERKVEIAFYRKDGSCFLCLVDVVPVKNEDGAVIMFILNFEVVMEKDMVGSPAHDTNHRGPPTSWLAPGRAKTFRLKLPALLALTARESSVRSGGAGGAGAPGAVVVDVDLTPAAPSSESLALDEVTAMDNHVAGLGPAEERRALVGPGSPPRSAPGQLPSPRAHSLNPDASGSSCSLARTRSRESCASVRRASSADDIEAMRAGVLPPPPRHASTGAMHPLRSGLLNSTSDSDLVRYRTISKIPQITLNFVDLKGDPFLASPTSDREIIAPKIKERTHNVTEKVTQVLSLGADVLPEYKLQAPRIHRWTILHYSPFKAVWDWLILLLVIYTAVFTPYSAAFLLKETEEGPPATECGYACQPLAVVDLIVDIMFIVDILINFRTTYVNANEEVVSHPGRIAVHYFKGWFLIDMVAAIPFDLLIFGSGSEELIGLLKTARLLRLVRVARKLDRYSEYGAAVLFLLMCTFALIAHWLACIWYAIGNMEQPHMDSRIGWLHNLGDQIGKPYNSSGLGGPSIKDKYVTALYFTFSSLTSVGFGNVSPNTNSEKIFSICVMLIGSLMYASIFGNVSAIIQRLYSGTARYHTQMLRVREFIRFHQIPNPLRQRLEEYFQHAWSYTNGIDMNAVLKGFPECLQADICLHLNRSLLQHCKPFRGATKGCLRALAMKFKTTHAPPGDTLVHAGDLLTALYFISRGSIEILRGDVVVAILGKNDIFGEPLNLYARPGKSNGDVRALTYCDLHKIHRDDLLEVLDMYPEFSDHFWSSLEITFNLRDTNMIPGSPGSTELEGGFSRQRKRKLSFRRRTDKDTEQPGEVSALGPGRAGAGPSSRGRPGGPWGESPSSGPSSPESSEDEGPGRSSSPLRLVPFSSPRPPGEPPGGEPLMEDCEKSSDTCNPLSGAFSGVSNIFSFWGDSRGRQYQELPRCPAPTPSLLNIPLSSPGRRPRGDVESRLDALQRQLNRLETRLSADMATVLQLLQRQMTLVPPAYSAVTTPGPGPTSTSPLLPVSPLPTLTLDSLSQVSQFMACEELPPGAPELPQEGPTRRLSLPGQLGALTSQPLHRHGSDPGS

| SMILES | hERG current change (%, negative = inhibition) at 10uM |
| --- | --- |
| C=CC[n+]1c(/C=C2\C=Cc3cc(C)ccc3N2CC)ccc2ccccc21.[Br-] | -83.5% |
| CCOCCCn1c(=NC(C)=O)c(C#N)cc2c(=O)n3cccc(C)c3nc21 | -41.8% |
| O=C(NC1CCCCCC1)C1c2ccccc2C(=O)N1Cc1cccnc1 (stereo not shown) | -3.16% |
| CNC(=O)CSc1nnc(-c2ccco2)n1-c1cc(C)ccc1C | -2.95% |
| COc1ccc(NC(=O)CC2C(=O)N(c3ccccc3)C(=O)N2CCc2cccs2)cc1 (stereo not shown) | -32.9% |
| Cc1ccccc1N1CCN(Cc2ccc3c(c2)OCO3)CC1 | -31.2% |
| COc1ccc2nc(NC(=O)c3cccs3)sc2c1 | 8.71% |
| COc1ccc(C2CC(c3cccs3)=NN2C(=O)CN2CCCCC2)cc1 (stereo not shown) | -71.9% |
| Cc1cc(C)c(-c2cc(C)nc3ncnn23)c(C)c1 | 7.75% |
| COc1ccc(-c2cc3c(=O)n(CC(=O)NCCCN4CCC(N5CCCCC5)CC4)ncn3n2)cc1 | 21.5% |
| O=C(CCC(=O)N1CCN(S(=O)(=O)c2ccc(Cl)cc2)CC1)NC1CCCc2ccccc21 (stereo not shown) | -52.6% |
| O=C(COC(=O)/C=C/c1ccc(Cl)cc1Cl)Nc1cc(C(F)(F)F)ccc1N1CCOCC1 | 8.56% |
| Cc1ccc(NC(=O)c2ccc3c(=O)n4c(nc3c2)CCCCC4)nc1 | -60.4% |
| CCOC(=O)C1CCN(S(=O)(=O)c2ccc(CN3C(=O)c4cccnc4C3=O)cc2)CC1 | -9.61% |
| COc1ccc(S(=O)(=O)Cc2ccc(C(=O)NCCCN3CCc4ccccc4C3)o2)cc1 | -51.2% |
| O=C(NCc1ccco1)/C(=C\c1cccs1)NC(=O)c1cccs1 | 6.26% |
| O=C(c1ccc(Cl)cc1)C1CCN(C(=O)NC2CCCCC2)CC1 | -6.29% |
| CCN(CC)CCNC(=O)c1c(C)n(-c2ccccc2)c2cc(Br)c(OC)cc12 | -51.5% |
| Cc1nc2cc3nc(C(F)(F)F)[nH]c3cc2[nH]1 | 0.0754% |
| CC1(C)CC(CC(=O)Nc2ccc([N+](=O)[O-])cc2)C(=O)O1 (stereo not shown) | -22.5% |
| CC(C)(C)OC(=O)COc1cc(OCC(=O)OC(C)(C)C)c2c(=O)cc(-c3ccccc3)oc2c1 | -15% |
| CSCCC(NC(=O)COc1ccccc1)C(=O)N1CC(C)CC(C)C1 (stereo not shown) | -41.4% |

| SMILES | hERG current change (%, negative = inhibition) at 10uM |
| --- | --- |
| CCCCCCc1cc2cc(C(=O)NCc3ccccc3)c(=N)oc2cc1O | 5.76% |
| Cc1ccc(SCC(=O)Nc2ccc(F)cc2[N+](=O)[O-])cc1C | 11.7% |
| Cc1cc(SCC(=O)Nc2c(C)n(C)n(-c3ccccc3)c2=O)nc2ccccc12 | -38.7% |
| Br.CCCCCCCCOC(=O)c1c(CSC(=N)N)n(C)c2cc(Br)c(OC(C)=O)cc12 | -22.8% |
| O=S(=O)(c1ccccc1)N1CCN(C(=S)Nc2ccc(F)cc2)CC1 | -3.33% |
| O=C(c1ccc([N+](=O)[O-])cc1)N1CCSC1c1ccccc1 (stereo not shown) | -39.3% |
| COc1ccc(NC(=O)CN2CCN(c3ccc(C)cc3C)CC2)cc1 | -60.7% |
| O=C(CCCCCCN1C(=O)c2ccccc2C1=O)N1CCC(c2ccccc2)C1 (stereo not shown) | -39.7% |
| COC(=O)c1cc(S(=O)(=O)NC2CCCCC2)cn1C | 10.5% |
| COc1cc(/C=C(\C#N)C(=O)NCC2CCCO2)ccc1OCCC(C)C (stereo not shown) | 4.67% |
| COc1cccc(C(C(=O)NCC2CCCO2)N(C(=O)Cn2nnc3ccccc32)c2ccc(NC(C)=O)cc2)c1OC (stereo not shown) | 6.49% |
| CC(=O)N1CCN(C(=S)NCCc2ccccc2)CC1 | -4.66% |
| CCN(CC)CCn1c(NC(=O)c2ccccc2O)nc2ccccc21 | -68% |
| COc1cccc(CN2CCN(Cc3cccc4c3OCO4)CC2CCO)c1 (stereo not shown) | -23.2% |
| Cc1cccc(OCCn2c(NC(=O)c3ccco3)nc3ccccc32)c1 | 12.5% |
| CCCCCCCN=CC1=C(O)CC(c2ccccc2)CC1=O (stereo not shown) | -6.52% |
| Clc1ccc(OCCNCCc2ccccc2)cc1.O=C(O)C(=O)O | -73.7% |
| COc1ccccc1CCNC(=O)c1c(C)nn(CC(C)C)c1Cl | -4.9% |
| CC1CCc2sc(C(=O)NN)cc2C1 (stereo not shown) | 21.1% |
| Cn1c(CN2CCCCC2)nc2cc(NC(=O)c3cccs3)ccc21 | -31.2% |
| CCc1c(C)nc2ncnn2c1Nc1ccc(C)c(C)c1 | -17.6% |
| CCc1ccc(C(=O)N2CCC(c3nc4ccccc4s3)CC2)cc1 | -71.9% |

| SMILES | hERG current change (%, negative = inhibition) at 10uM |
| --- | --- |
| Nc1c(C(=O)NC23CC4CC(CC(C4)C2)C3)sc2nc3c(c(C(F)(F)F)c12)CCC3 | 0.00528% |
| CSc1nsc(SC)c1NC(=O)N1CCCCC1 | 2.74% |
| CC1CCCCN1C(=S)Nc1ccc2nc3n(c(=O)c2c1)CCCCC3 (stereo not shown) | -59% |
| Cc1ccc(OCc2ccc(C(=O)Nc3ccc(S(N)(=O)=O)cc3)o2)cc1 | 12.4% |
| COC(=O)c1ccc(OC)c(CSc2nnc(COc3ccccc3)o2)c1 | -17.7% |
| Cn1c(=O)c2c(ncn2CC(=O)Nc2ccccc2)n(C)c1=O | 13.9% |
| COC(=O)CN(c1ccc(C)cc1)S(=O)(=O)c1ccc(F)cc1 | -19.9% |
| O=C(Nc1cccc(S(=O)(=O)N2CCCC2)c1)c1cccc(OC(F)F)c1 | -56.4% |
| Cc1cccc(C)c1NC(=O)CN1CCc2ccccc2C1 | 8.31% |
| Cc1cc(C)c2c(CN3CCOCC3)cc(=O)oc2c1 | -7.28% |
| COc1cccc(NC(C)C(=O)N2CC(C)OC(C)C2)c1 (stereo not shown) | -1.96% |
| CCC(C)(C(=O)NC1CCCCC1)N(C(=O)CNC(=O)c1ccccc1)c1c(C)n(C)n(-c2ccccc2)c1=O (stereo not shown) | 10.1% |
| O=C(C[n+]1cccc(CNC(=O)c2ccc(OC(F)F)cc2)c1)c1ccccc1.[Cl-] | -14.7% |
| CCN(CCCNC(=O)COc1cc(=O)n(C)c2ccccc12)c1ccccc1 | -41.3% |
| CSc1ncccc1C(=O)NCc1ccccc1Cl | -7.25% |
| CCN1CCN(C2CCCCC2NS(=O)(=O)c2ccccc2)CC1 (stereo not shown) | 11.7% |
| COc1cc(Br)c(CN2CCCN(C)CC2)cc1OC | -0.597% |
| CC(C)c1ccc(Nc2nnc(SCC(=O)Nc3ncc(S(=O)(=O)c4ccc([N+](=O)[O-])cc4)s3)s2)cc1 | 13.8% |
| O=C(Nc1cccc(Cl)c1)c1cncn1-c1ccc(F)cc1 | -68.1% |
| COc1cc2c(=O)n(Cc3ccccc3)c(=O)n(CC(=O)NCCc3ccccc3)c2cc1OC | 0.36% |
| Cc1ccc2nc3sc(C(=O)N4CCCc5ccccc54)c(N)c3cc2c1 | 2.69% |
| COc1ccc(Cn2cc(C(=O)c3ccccc3)c(=O)c3cc(OC)ccc32)cc1 | -31.3% |

| SMILES | hERG current change (%, negative = inhibition) at 10uM |
| --- | --- |
| COc1ccc(OC)c(C2=Nn3c(nnc3-c3cc(C)[nH]n3)SC2)c1 | -19.7% |
| COC(=O)c1nn(-c2ccc(F)cc2)ccc1=O | 8.12% |
| Oc1ccc(Br)cc1CNn1cnnc1 | 13.9% |
| CC(C)N1CCN(CC2COc3ccccc3O2)CC1.Cl (stereo not shown) | -19.4% |
| Cc1csc(NC(=O)C2CCN(S(=O)(=O)c3cccs3)CC2)n1 | -27.3% |
| Cl.O=C(OC1CCN(CCCl)CC1)C(c1ccccc1)c1ccccc1 | 11% |
| CN(CCc1ccccc1)c1ccc([N+](=O)[O-])cn1 | 2.08% |
| N=C1c2ccccc2CN1c1ncccn1 | -10.6% |
| CC(Cc1ccccc1Sc1ccccc1)N(C)C.O=C(O)/C=C\C(=O)O (stereo not shown) | -69.5% |
| S=C(Nc1ccccc1)Nc1nc2ccccc2n1CCOc1ccc(Br)cc1 | 11.6% |
| O=C(CCc1nnc(CCCCc2ccccc2)o1)NCCN1CCCCC1=O | 18.2% |
| COc1ccc(NC(=O)c2ccc(-c3ccc([N+](=O)[O-])cc3)o2)cc1 | -33.1% |
| CCCc1nnc(NC(=O)CCC(=O)N2CCN(C3c4ccccc4-c4ccccc43)CC2)s1 | -3.76% |
| CC(=O)N1CCN(CC(=O)Nc2ccccc2Sc2ccccc2)CC1 | -59.5% |
| O=S(=O)(c1ccc(OCC(O)CN2CCC(Cc3ccccc3)CC2)cc1)N1CCOCC1 (stereo not shown) | -44.4% |
| O=C(O)c1ccccc1C1Nc2ccccc2C(=O)N1CCCN1CCOCC1 (stereo not shown) | 18.4% |
| CN(Cc1cc2ccccc2[nH]c1=O)C(=O)COc1ccccc1 | -8.32% |
| O=C(NC1CCCCC1)c1cc([N+](=O)[O-])ccc1N1CCCCC1 | -17% |
| CCn1nnc(NC(=O)c2cc3ccccc3o2)n1 | 4.36% |
| CCOc1ccccc1CNC(=O)C1CCC(=O)N1C(C)C (stereo not shown) | 1.56% |
| O=C1CS/C(=N\C(=O)N2c3ccccc3Sc3ccccc32)N1 | 5.96% |
| N#Cc1c(N2CCN(C(=O)c3ccco3)CC2)nc(-c2ccccc2)c2c1CCCC2 | -5.84% |
